We go through 38 molecules from PubChem BioAssay (NCI).

The panel holds about 79,000 compounds, 15% with a hit somewhere; the sample as a whole holds those more often. Unmarked numbers belong to inactive results. Active and inactive are the calls of the source. No stated cut-off is given here; in the data, active means growth inhibition above about 70%; inactive means the rest.

The first test can be described thus: NCI Yeast Anticancer Drug Screen. Data for the rad14 strain (AID 159).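 Further: 0% = growth of vehicle-treated control cultures.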 The note with it: S. cerevisiae rad14 strain growth inhibition; at 33.0 µM; active compounds read high. The essentials: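 A mutant yeast strain defective in DNA damage repair is treated with compound; inhibition of its growth is scored against untreated, vehicle-exposed cultures.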
For `O=[N+]([O-])c1cc[n+]([O-])cc1`, the growth inhibition is 19%.
On to `CC1(C)CC(=O)C(/C=N/c2nc(-c3ccccc3)cs2)=C(O)C1`, for which the growth inhibition is 45%.
For the molecule `Nc1nc(N)c2nc(CNc3ccc(C(=O)NC(CCC(=O)O)C(=O)O)cc3F)cnc2n1` (stereo unspecified), the growth inhibition was 54%.
For the molecule `COC(=O)CC1(O)C(/C=C/c2ccccc2)C(C(=O)OC)C(=O)C(C(=O)OC)C1C(=O)OC` (stereo unspecified), the growth inhibition is 0%.
On the same count and under the same terms, the figure for `CC(C)(C)c1ccc(NS(=O)(=O)c2ccc(N)cc2)cc1` is 2%; for `CCN(CC)CCNc1ccc([N+](=O)[O-])c2nc3ccccc3c(N)c12` it is -34%; for `CCCCN(CCCC)C(=O)/C=C/c1ccccc1` it is 23%.
On the same count and under the same terms, the figure for `O=c1[nH]c(-c2ccccc2)nc2c1sc1nc3ccccc3n12` is -14%; for `O=[N+]([O-])c1ccc2c(c1)/C(=N/N=C1c3ccccc3Cc3ccccc31)c1cc([N+](=O)[O-])cc([N+](=O)[O-])c1-2` it is 99% (active).
Turning to `CC(C)C(C)/C=C\C(C)C1CCC2C3=CC=C4CC(O)CCC4(C)C3CCC21C` (stereo unspecified), the growth inhibition was -2%.
For `O=C1Nc2ccc(Br)cc2C1=Nc1ccc2c(c1)OCO2`, the growth inhibition was -21%.
Regarding `CCCCOCn1c(=O)[nH]c(=O)c2cc(Br)ccc21`, the growth inhibition was -35%.
In the case of `Cc1ccc(S/C(=C\C(=O)O)c2ccccc2)cc1`, the growth inhibition is 17%.
The same measure, in the same setting: as for `O=[N+]([O-])/C=C/c1cc(Cl)c(/C=C/[N+](=O)[O-])cc1Cl`, the figure is 97% (active).
Consider `Cc1cc(S(=O)(=O)Nc2nnc3cnc4ccccc4n23)c(S)cc1Cl`, for which the growth inhibition is 21%.
On the same count and under the same terms, the figure for `O=C(/C=C/c1cc(Cl)cc(Cl)c1O)c1cccc(O)c1` is 98% (active); for `NC1CCCCC1N.Nc1c(N=Nc2ccc(-c3ccc(N=Nc4cc(S(=O)(=O)[O-])c5ccccc5c4N)cc3)cc2)cc(S(=O)(=O)[O-])c2ccccc12.[OH3+].[OH3+].[Pt+4]` it is 94% (active); for `COC(=O)CCC(NC(=S)N/N=C(\C)c1ccccn1)C(=O)OC` (stereo unspecified) it is 69%.
Turning to `NC(=O)C(=O)NNc1ccccc1`, the growth inhibition is 66%.
On the same count and under the same terms, the figure for `COc1cc(C2SCC(=O)N2c2ccc(-c3ccc(-n4c(-c5ccccc5)nc5ccccc5c4=O)cc3)cc2)ccc1O` (stereo unspecified) is 11%; for `COc1ccc(/C=C/c2sc3ccccc3[n+]2CCCCI)cc1OC` it is 84% (active).
With `Cc1c(C(C)C)cc(OCCO)cc1C(C)C`, the growth inhibition is -4%.
On the same count and under the same terms, the figure for `Cc1cc(NCCCCCCCCNc2cc(C)nc3cc(N)ccc23)c2ccc(N)cc2n1` is 97% (active); for `C=C(Cl)COC(=O)Nc1cccc(Cl)c1` it is 39%.
On to `CC(=O)OC1CC2C(C)(C)C(=O)C=C[C@]2(C)C2CCC3(C)C(=CCC3[C@H](CO)C[C@H](O)C(=O)C(C)(C)O)[C@]12C` (stereo partly specified), for which the growth inhibition is -5%.
The same measure, in the same setting: the figure for `COc1ccc(/C=C/C(=O)c2ccccc2)cc1OC` is 46%; for `COc1c(O)c(C=O)c(Br)c(C=O)c1O` it is 42%; for `O=[N+]([O-])c1cc(Cl)cnc1Br` it is 14%.
Take `Cc1ccc2c(c1)C1(SC(C)C(=O)N1c1ccc(Cl)cc1)C(=O)N2` (stereo unspecified): the growth inhibition is 96% (active).
Take `COc1cc(CSc2ccc(O)cc2)cc(O)c1O`: the growth inhibition is 0%.
Turning to `Cc1ccc2c3ccc4c(c3n(C)c2c1)C(=O)C=CC4=O`, the growth inhibition is -6%.
Same read-out and setting: as for `O=C(Nc1ccc(Cl)cc1)Nc1nnc2nc(C(C(=O)c3cccc([N+](=O)[O-])c3Cl)c3nc4nnc(NC(=O)Nc5ccc(Cl)cc5)n4[nH]c3=O)c(=O)[nH]n12`, the figure is 1%.
As to `O=C(O)C1CC(c2ccccc2)=NN1c1ccccc1` (stereo unspecified), the growth inhibition is 28%.
On the same count and under the same terms, as for `CCCCc1ccc(-n2c(C)c(COC(=O)NC)c(COC(=O)NC)c2C)cc1`, the figure is 97% (active).
As to `CCC(=O)c1cc(C(=O)C(=S)SC)cc(C(=O)C(=S)SC)c1`, the growth inhibition was 98% (active).
Regarding `CCn1c(O)c(C=Nc2ccccc2)s/c1=N/Nc1nc(-c2ccccc2)cs1`, the growth inhibition was 7%.
Turning to `Cc1ccccc1N=C(NO)c1ccccc1`, the growth inhibition is 29%.
Same read-out and setting: the figure for `Cc1nc2ccccc2nc1NNc1ccccc1` is 7%.

The same test, now with this note: S. cerevisiae rad14 strain growth inhibition; at 100.0 µM; active compounds read high.
For the molecule `O=[N+]([O-])c1cc[n+]([O-])cc1`, the growth inhibition is 99% (active).
Consider `CC1(C)CC(=O)C(/C=N/c2nc(-c3ccccc3)cs2)=C(O)C1`, for which the growth inhibition is 83% (active).
Still for that read-out and setting: the figure for `Nc1nc(N)c2nc(CNc3ccc(C(=O)NC(CCC(=O)O)C(=O)O)cc3F)cnc2n1` (stereo unspecified) is 82% (active); for `COC(=O)CC1(O)C(/C=C/c2ccccc2)C(C(=O)OC)C(=O)C(C(=O)OC)C1C(=O)OC` (stereo unspecified) it is 2%.
The same measure, in the same setting: the figure for `CC(C)(C)c1ccc(NS(=O)(=O)c2ccc(N)cc2)cc1` is 40%.
`CCN(CC)CCNc1ccc([N+](=O)[O-])c2nc3ccccc3c(N)c12`: the growth inhibition is -8%.
For `CCCCN(CCCC)C(=O)/C=C/c1ccccc1`, the growth inhibition was 65%.
Consider `O=c1[nH]c(-c2ccccc2)nc2c1sc1nc3ccccc3n12`, for which the growth inhibition is -11%.
On the same count and under the same terms, as for `O=[N+]([O-])c1ccc2c(c1)/C(=N/N=C1c3ccccc3Cc3ccccc31)c1cc([N+](=O)[O-])cc([N+](=O)[O-])c1-2`, the figure is 95% (active); as for `CC(C)C(C)/C=C\C(C)C1CCC2C3=CC=C4CC(O)CCC4(C)C3CCC21C` (stereo unspecified), 27%.
In the case of `O=C1Nc2ccc(Br)cc2C1=Nc1ccc2c(c1)OCO2`, the growth inhibition is -33%.
The same measure, in the same setting: as for `CCCCOCn1c(=O)[nH]c(=O)c2cc(Br)ccc21`, the figure is -42%; as for `Cc1ccc(S/C(=C\C(=O)O)c2ccccc2)cc1`, 34%.
For `O=[N+]([O-])/C=C/c1cc(Cl)c(/C=C/[N+](=O)[O-])cc1Cl`, the growth inhibition was 92% (active).
The same measure, in the same setting: as for `Cc1cc(S(=O)(=O)Nc2nnc3cnc4ccccc4n23)c(S)cc1Cl`, the figure is 40%; as for `O=C(/C=C/c1cc(Cl)cc(Cl)c1O)c1cccc(O)c1`, 97% (active); as for `NC1CCCCC1N.Nc1c(N=Nc2ccc(-c3ccc(N=Nc4cc(S(=O)(=O)[O-])c5ccccc5c4N)cc3)cc2)cc(S(=O)(=O)[O-])c2ccccc12.[OH3+].[OH3+].[Pt+4]`, 81% (active).
In the case of `COC(=O)CCC(NC(=S)N/N=C(\C)c1ccccn1)C(=O)OC` (stereo unspecified), the growth inhibition was 92% (active).
Consider `NC(=O)C(=O)NNc1ccccc1`, for which the growth inhibition is 98% (active).
Still for that read-out and setting: the figure for `COc1cc(C2SCC(=O)N2c2ccc(-c3ccc(-n4c(-c5ccccc5)nc5ccccc5c4=O)cc3)cc2)ccc1O` (stereo unspecified) is 25%; for `COc1ccc(/C=C/c2sc3ccccc3[n+]2CCCCI)cc1OC` it is 98% (active).
Same read-out and setting: as for `Cc1c(C(C)C)cc(OCCO)cc1C(C)C`, the figure is 36%; as for `Cc1cc(NCCCCCCCCNc2cc(C)nc3cc(N)ccc23)c2ccc(N)cc2n1`, 96% (active); as for `C=C(Cl)COC(=O)Nc1cccc(Cl)c1`, 97% (active).
On the same count and under the same terms, as for `CC(=O)OC1CC2C(C)(C)C(=O)C=C[C@]2(C)C2CCC3(C)C(=CCC3[C@H](CO)C[C@H](O)C(=O)C(C)(C)O)[C@]12C` (stereo partly specified), the figure is 77% (active).
As to `COc1ccc(/C=C/C(=O)c2ccccc2)cc1OC`, the growth inhibition is 92% (active).
The same measure, in the same setting: the figure for `COc1c(O)c(C=O)c(Br)c(C=O)c1O` is 83% (active); for `O=[N+]([O-])c1cc(Cl)cnc1Br` it is 31%.
Same read-out and setting: as for `Cc1ccc2c(c1)C1(SC(C)C(=O)N1c1ccc(Cl)cc1)C(=O)N2` (stereo unspecified), the figure is 99% (active).
`COc1cc(CSc2ccc(O)cc2)cc(O)c1O`: the growth inhibition is 1%.
The same measure, in the same setting: the figure for `Cc1ccc2c3ccc4c(c3n(C)c2c1)C(=O)C=CC4=O` is 59%.
Consider `O=C(Nc1ccc(Cl)cc1)Nc1nnc2nc(C(C(=O)c3cccc([N+](=O)[O-])c3Cl)c3nc4nnc(NC(=O)Nc5ccc(Cl)cc5)n4[nH]c3=O)c(=O)[nH]n12`, for which the growth inhibition is 56%.
Same read-out and setting: the figure for `O=C(O)C1CC(c2ccccc2)=NN1c1ccccc1` (stereo unspecified) is 97% (active); for `CCCCc1ccc(-n2c(C)c(COC(=O)NC)c(COC(=O)NC)c2C)cc1` it is 89% (active).
In the case of `CCC(=O)c1cc(C(=O)C(=S)SC)cc(C(=O)C(=S)SC)c1`, the growth inhibition was 95% (active).
For the molecule `CCn1c(O)c(C=Nc2ccccc2)s/c1=N/Nc1nc(-c2ccccc2)cs1`, the growth inhibition is 1%.
The same measure, in the same setting: the figure for `Cc1ccccc1N=C(NO)c1ccccc1` is 96% (active); for `Cc1nc2ccccc2nc1NNc1ccccc1` it is 38%.
